Experimental data published in PubChem BioAssay (EPA / NIEHS).
Inconclusive results are not listed. Some compounds were tested as several samples or in several runs, with calls that do not always agree. The source made the active and inactive calls. The calls were made as follows: active = hit-call score of the fitted dose curve at least 0.9, where 1 is the maximum; inconclusive = response in the unintended direction; inactive = score below 0.9.

biological target: Peroxisome proliferator-activated receptor gamma (Homo sapiens) (UniProt P37231); experiment: NVS_NR_hPPARg: NovaScreen (NVS) Nuclear Receptor Binding Assay for human Peroxisome Proliferator-activated Receptor gamma (PPARg) (AID 2283370)
Method: NVS_NR_hPPARg is a biochemical, single-readout assay that uses extracted gene-proteins in a cell-free assay. Measurements were taken 2 hours after chemical dosing in a 384-well plate.NVS_NR_hPPARg is one of one assay component(s) measured or calculated from the NVS_NR_hPPARg assay. It is designed to make measurements of fluorescent polarization, a form of binding reporter, as detected with fluorescence polarization signals by Fluorescence Polarization technology.Data from the assay component NVS_NR_hPPARg was analyzed into 1 assay endpoint. This assay endpoint, NVS_NR_hPPARg, was analyzed in the positive analysis fitting direction relative to DMSO as the negative control and baseline of activity. Using a type of binding reporter, loss-of-signal activity can be used to understand changes in the binding as they relate to the gene PPARG. Furthermore, this assay endpoint can be referred to as a primary readout, because the performed assay has only produced 1 assay endpoint. To generalize the intended target to other relatable targets, this assay endpoint is annotated to the nuclear receptor intended target family, where the subfamily is non-steroidal.
Binding assays used specific radioligands (tritiated, iodinated) with non-radioactive competitive displacement ligands in agonist or antagonist protocols (as indicated) and various reference compounds and inhibitors to titrate specific binding to receptors and transporters. Most enzyme assays (CYPs, kinases, phosphatases, proteases, HDACs) used recombinant protein and specific substrates (fluorescence mostly, some colorimetric and radioactive) and inhibitors, followed by a biochemical separation of substrate and product. All assays for the biochemical HTS were initially run in duplicate at a single concentration (10 uM for CYP450 assays and 25 uM for all others). […] Each assay was run with positive and negative controls, and concurrent controls on every plate. The follow-up (secondary) screen tested active chemical-pairs in concentration series, as well as a few additional assays not tested in the primary screen, some selected negative inactives, and several cases re-run in the concentration series for confirmatory purposes.

Chain of Peroxisome proliferator-activated receptor gamma (Homo sapiens) (P37231 whole entry, looked up): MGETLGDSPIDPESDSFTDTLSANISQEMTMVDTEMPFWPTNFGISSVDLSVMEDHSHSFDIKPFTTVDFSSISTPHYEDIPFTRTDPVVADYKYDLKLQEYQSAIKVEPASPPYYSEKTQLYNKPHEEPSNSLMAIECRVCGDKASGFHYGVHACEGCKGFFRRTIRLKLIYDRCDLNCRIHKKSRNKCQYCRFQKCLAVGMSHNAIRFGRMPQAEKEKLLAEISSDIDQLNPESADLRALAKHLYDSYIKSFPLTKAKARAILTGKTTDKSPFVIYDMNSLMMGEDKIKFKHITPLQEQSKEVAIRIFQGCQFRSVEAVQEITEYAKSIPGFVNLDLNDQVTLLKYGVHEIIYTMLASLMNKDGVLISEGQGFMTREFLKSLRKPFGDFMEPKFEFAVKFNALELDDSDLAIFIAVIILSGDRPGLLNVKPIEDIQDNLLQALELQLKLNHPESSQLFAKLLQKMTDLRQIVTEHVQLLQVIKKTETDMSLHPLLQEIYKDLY

| SMILES | outcome | AC50 |
| --- | --- | --- |
| COc1cnc(OC)n2nc(NS(=O)(=O)c3c(OCC(F)F)cccc3C(F)(F)F)nc12 | inactive |  |
| Cc1cc(Cl)ccc1OCC(=O)O | inactive |  |
| CCOC(=O)CC(SP(=S)(OC)OC)C(=O)OCC (stereo not given) | inactive |  |
| COc1ccc(C(c2ccc(OC)cc2)C(Cl)(Cl)Cl)cc1 | inactive |  |
| O=C(O)COc1nc(Cl)c(Cl)cc1Cl | inactive |  |
| CCNc1nc(Cl)nc(NCC)n1 | inactive |  |
| C=CCC1=C(C)C(OC(=O)C2C(C=C(C)C)C2(C)C)CC1=O (stereo not given) | inactive | 39.1 µM (active) |
| CON(C)C(=O)Nc1ccc(Cl)c(Cl)c1 | inactive |  |
| CCCCNC(=O)OCC#CI | inactive |  |
| CCCN(CCC)c1c([N+](=O)[O-])cc(S(N)(=O)=O)cc1[N+](=O)[O-] | inactive | 0.0071 µM (active) |
| N#Cc1nn(-c2c(Cl)cc(C(F)(F)F)cc2Cl)c(N)c1S(=O)C(F)(F)F (stereo not given) | inactive |  |
| COP(N)(=O)SC (stereo not given) | inactive |  |
| C=CC1(C)OC(=O)N(c2cc(Cl)cc(Cl)c2)C1=O (stereo not given) | inactive |  |
| CCCCC(CC)COC(=O)c1ccccc1C(=O)OCC(CC)CCCC (stereo not given) | inactive |  |
| CO/C=C(/C(=O)OC)c1ccccc1Oc1cc(Oc2ccccc2C#N)ncn1 | inactive |  |
| C#CCOS(=O)OC1CCCCC1Oc1ccc(C(C)(C)C)cc1 (stereo not given) | inactive |  |
| Oc1ccccc1-c1ccccc1 | inactive |  |
| CCCCOC(=O)c1ccccc1C(=O)OCCCC | inactive |  |
| Cc1ccc(-c2c(Cl)nc(C#N)n2S(=O)(=O)N(C)C)cc1 | inactive |  |
| CCCC1COC(Cn2cncn2)(c2ccc(Cl)cc2Cl)O1 (stereo not given) | inactive |  |
| COc1nc(C)nc(NC(=O)NS(=O)(=O)c2ccccc2CCC(F)(F)F)n1 | inactive |  |
| CCNc1nc(Cl)nc(NC(C)C)n1 | inactive |  |
| COC(=O)c1ccccc1C(=O)OC | inactive |  |
